Inconclusive results are not listed. Active and inactive are the calls of the source. The call rests on the fitted dose curve; in most records, active means well fitted curve in the direction sought with a large enough effect; inconclusive means small, poorly fitted or top-dose-only effect, or another doubt; inactive means no such curve, though single readings can be large; an effect the other way counts as inactive or inconclusive.
Columns and labels:
[1] = tested on: CRL-7250; experiment: Cytotoxic Profiling of Annotated Libraries Using Quantitative High-Throughput Screening (AID 1296008); conditions: Five cell lines viability, CellTiter-Glo ATP luminescence, 48-72 h; max response: stronger effect = lower value; further: nearly all actives have a fitted effect of over 60% in size; on max response: on the % scale 0 is the no-effect control and ±100 the full control effect
How it was run: (§1)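 Cells exposed to compounds for 48 or 72 hr at 37 degrees Celsius. Viability read as ATP-coupled luminescence with CellTiter-Glo after 10 min at room temperature.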

[2] = tested on: HEK293; experiment: as above; conditions: Five cell lines viability, CellTiter-Glo ATP luminescence, 48-72 h; max response: stronger effect = lower value
How it was run: as §1

[3] = tested on: HaCat; experiment: as above; conditions: Five cell lines viability, CellTiter-Glo ATP luminescence, 48-72 h; max response: stronger effect = lower value
How it was run: as §1

[4] = tested on: KB-3-1; experiment: as above; conditions: Five cell lines viability, CellTiter-Glo ATP luminescence, 48-72 h; max response: stronger effect = lower value
How it was run: as §1

[5] = tested on: NIH3T3; experiment: as above; conditions: Five cell lines viability, CellTiter-Glo ATP luminescence, 48-72 h; max response: stronger effect = lower value
How it was run: as §1

[6] = tested on: HACAT; experiment: qHTS assay to identify novel small-molecules to repurpose for Merkel cell carcinoma treatment (AID 1296009); conditions: MCC and control cell lines, CellTiter-Glo viability, 72 h; at 44.8 µM (top of the series) unless noted; further: nearly all actives have a fitted effect of over 60% in size
How it was run: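 Cells were treated for 72 hr at 37 degree celsius with compounds in 8- or 11-point dose response. Viability was read by CellTiter-Glo luminescence, normalized to no-cell (cytotoxicity) and DMSO controls.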

[7] = tested on: C33A; experiment: Primary qHTS to identify gynecologic anti-cancer compounds using libraries of approved drugs and bioactive compounds (AID 1345084); conditions: Gynecologic cancer cell panel viability, ATPlite luminescence, 48 h; series mostly up to 57.5 µM; further: on the % scale 0 is the no-effect control and ±100 the full control effect; nearly all actives have a fitted effect of over 55% in size
How it was run: (§2)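 ATP-based viability (ATPlite), 1,000 cells/well, 16 h pre-incubation, 48 h compound at 37 C, 5% CO2, 15 min RT before read.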

[8] = tested on: CAOV3; experiment: as above; conditions: Gynecologic cancer cell panel viability, ATPlite luminescence, 48 h; series mostly up to 57.5 µM
How it was run: as §2

[9] = tested on: CASKI; experiment: as above; conditions: Gynecologic cancer cell panel viability, ATPlite luminescence, 48 h; series mostly up to 57.5 µM
How it was run: as §2

[10] = tested on: Es-2; experiment: as above; conditions: Gynecologic cancer cell panel viability, ATPlite luminescence, 48 h; series mostly up to 57.5 µM
How it was run: as §2

[11] = tested on: HeLa; experiment: as above; conditions: Gynecologic cancer cell panel viability, ATPlite luminescence, 48 h; series mostly up to 57.5 µM
How it was run: as §2

[12] = tested on: Hek293T; experiment: as above; conditions: Gynecologic cancer cell panel viability, ATPlite luminescence, 48 h, control line for the selectivity index; series mostly up to 57.5 µM
How it was run: as §2

[13] = tested on: JEG-3; experiment: as above; conditions: Gynecologic cancer cell panel viability, ATPlite luminescence, 48 h; series mostly up to 57.5 µM
How it was run: as §2

[14] = tested on: OV90; experiment: as above; conditions: Gynecologic cancer cell panel viability, ATPlite luminescence, 48 h; series mostly up to 57.5 µM
How it was run: as §2

[15] = tested on: PA-1; experiment: as above; conditions: Gynecologic cancer cell panel viability, ATPlite luminescence, 48 h; series mostly up to 57.5 µM
How it was run: as §2

CC(CC(C)O[C@@H]1O[C@H](CO)[C@@H](O)[C@H](O)[C@H]1O)OC(=O)/C=C/c1ccc(O)cc1 (stereo not given in full)
inactive: max response [1] 2.71% | max response [2] -1.24% | outcome [3] | outcome [4] | max response [5] 3.43% | outcome [6] inactive [at 17.4 µM] | Potency [7] | Potency [8] | outcome [9] | Potency [10] | Potency [11] | Potency [12] | Potency [13] | Potency [14] | Potency [15]

CC[C@@H](C)[C@H](N)C(=O)N1Cc2ccccc2C1
inactive: max response [1] -11.3% | max response [2] -17.7% | outcome [3] | max response [4] -3.64% | max response [5] 0.412% | outcome [6] | Potency [7] | Potency [8] | outcome [9] | Potency [10] | Potency [11] | Potency [12] | Potency [13] | Potency [14] | Potency [15]

COC(=O)C1=CO[C@@H](O[C@@H]2O[C@H](CO)[C@@H](O)[C@H](O)[C@H]2O)[C@H]2[C@@H]1[C@H](O)[C@H](O)[C@]2(C)O
inactive: max response [1] -3.33% | max response [2] 1.23% | outcome [3] | max response [4] 1.73% | max response [5] 2.04% | outcome [6] inactive [at 17.4 µM] | Potency [7] | Potency [8] | outcome [9] | Potency [10] | Potency [11] | Potency [12] | Potency [13] | Potency [14] | Potency [15]

COc1ccc(-n2[nH]c3c(cnc4ccccc43)c2=O)cc1
inactive: max response [1] 1.83% | max response [2] -1.19% | outcome [3] | outcome [4] | max response [5] 3.94% | outcome [6] | Potency [7] | Potency [8] | outcome [9] | Potency [10] | Potency [11] | Potency [12] | Potency [13] | Potency [14] | Potency [15]

C[C@@H]1O[C@@H](O[C@H]2[C@H](O)[C@@H](O)[C@H](OC(=O)[C@]34CCC(C)(C)C[C@H]3C3=CCC5[C@@]6(C)CC[C@H](O[C@@H]7O[C@H](C(=O)O)[C@@H](O)[C@H](O)[C@H]7O)C(C)(C)C6CC[C@@]5(C)[C@]3(C)CC4)O[C@@H]2CO)[C@H](O)[C@H](O)[C@H]1O (stereo not given in full)
inactive: outcome [1] | max response [2] -4.26% | outcome [3] | max response [4] -0.526% | max response [5] -1.98% | outcome [6] inactive [at 9.27 µM] | activity change, negative = cytotoxicity [7] -8.12% [at 11.6 µM] | activity change, negative = cytotoxicity [8] -25.2% [at 11.6 µM] | activity change, negative = cytotoxicity [9] 5.01% [at 11.6 µM] | activity change, negative = cytotoxicity [10] -1.51% [at 11.6 µM] | activity change, negative = cytotoxicity [11] -21.7% [at 11.6 µM] | activity change, negative = cytotoxicity [12] 10.3% [at 11.6 µM] | activity change, negative = cytotoxicity [13] -2.05% [at 11.6 µM] | activity change, negative = cytotoxicity [14] -2.03% [at 11.6 µM] | activity change, negative = cytotoxicity [15] -21.3% [at 11.6 µM]

COc1c2cc(c(O[C@@H]3O[C@H](CO)[C@@H](O)[C@H](O)[C@H]3O)c1OC)CCCCC(O)CCc1ccc(O)c-2c1 (stereo not given in full)
inactive: max response [1] 0.579% | max response [2] -2.25% | outcome [3] | outcome [4] | max response [5] 1.47% | outcome [6] inactive [at 17.4 µM] | Potency [7] | Potency [8] | outcome [9] | Potency [10] | Potency [11] | Potency [12] | Potency [13] | Potency [14] | Potency [15]

CC(C)c1ccc2c(c1)C(=O)CC1C(C)(C(=O)O)CCCC21C (stereo not given)
inactive: max response [1] -5.24% | max response [2] -1.52% | outcome [3] | max response [4] -0.919% | max response [5] -2.58% | outcome [6] | Potency [7] | Potency [8] | outcome [9] | Potency [10] | Potency [11] | Potency [12] | Potency [13] | Potency [14] | Potency [15]

C=C1C[C@]23C[C@H]1CC[C@H]2[C@]1(C)CC[C@H](O)[C@@](C)(C(=O)O)[C@H]1[C@@H]3C(=O)O
inactive: max response [1] -9.09% | max response [2] 0.167% | outcome [3] | max response [4] -2.4% | max response [5] 2.39% | outcome [6] | Potency [7] | Potency [8] | outcome [9] | Potency [10] | Potency [11] | Potency [12] | Potency [13] | Potency [14] | Potency [15]

COC(=O)C1=CO[C@@H](O[C@@H]2O[C@H](CO)[C@@H](O)[C@H](O)[C@H]2O)[C@@H]2C(CO)=CC[C@H]12
inactive: max response [1] 3.17% | max response [2] -17.4% | outcome [3] | outcome [4] | max response [5] -0.343% | outcome [6] | Potency [7] | Potency [8] | outcome [9] | Potency [10] | Potency [11] | Potency [12] | Potency [13] | Potency [14] | Potency [15]

COc1cc(OC)cc(-c2ccc3c(-c4ccc(F)cc4)[nH]nc3n2)c1
inactive: outcome [1] | max response [2] -28% | outcome [3] | outcome [4] | max response [5] 0.976% | outcome [6] | Potency [7] | Potency [8] | outcome [9] | Potency [10] | Potency [11] | Potency [12] | Potency [13] | Potency [14] | Potency [15]

O=C(O)[C@H]1Cc2ccccc2CN1
inactive: max response [1] 1.62% | max response [2] 4.72% | outcome [3] | max response [4] 0.759% | max response [5] 4.47% | outcome [6] inactive [at 4.96 µM] | activity change, negative = cytotoxicity [7] -12.5% [at 6.55 µM] | activity change, negative = cytotoxicity [8] 20.2% [at 6.55 µM] | activity change, negative = cytotoxicity [9] -0.242% [at 6.55 µM] | activity change, negative = cytotoxicity [10] -0.653% [at 6.55 µM] | activity change, negative = cytotoxicity [11] 1.2% [at 6.55 µM] | activity change, negative = cytotoxicity [12] 13.1% [at 6.55 µM] | activity change, negative = cytotoxicity [13] 1.96% [at 6.55 µM] | activity change, negative = cytotoxicity [14] 0.2% [at 6.55 µM] | activity change, negative = cytotoxicity [15] 3.48% [at 6.55 µM]

From PubChem BioAssay (NCATS)
